Laboratory results as given in PubChem BioAssay (EPA / NIEHS).
Activity calls are given as the source filed them. How the source made its calls: active means hit-call score of the fitted dose curve at least 0.9, where 1 is the maximum; inactive means score below 0.9.

Experiments:
[1] = APR_HepG2_NuclearSize_24hr: Apredica 24-hour HepG2 Assay for Nuclear Size (AID 2282907); details: high-content imaging, actives raise or lower the signal
Summary of the method: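 HepG2 cells exposed 24 h to compounds at 0.39–200 uM (0.5% DMSO), fixed, Hoechst 33342 stained and imaged at 20x; nuclear diameter measured by automated image analysis, fitted bidirectionally against DMSO controls.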

[2] = APR_HepG2_CellLoss_24hr: Apredica 24-hour HepG2 Assay for Cell Loss (AID 2282908); details: high-content imaging
Summary of the method: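 HepG2 cells exposed 24 hr to 0.39–200 uM compound in duplicate at 0.5% v/v final DMSO. Cells fixed in 3.7% formaldehyde and Hoechst 33342-stained. Cell number came from nuclear imaging at 20x. Bidirectional fit versus DMSO.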

[3] = APR_HepG2_MicrotubuleCSK_24hr: Apredica 24-hour HepG2 Assay for Microtubule CSK Stabilty (AID 2282909); details: HepG2 microtubule cytoskeleton imaging, actives raise or lower the signal
Summary of the method: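 HepG2 cells were treated 24 hr with compound at 0.39–200 uM in duplicate (0.5% DMSO final), then fixed and permeabilized. Alpha-tubulin immunofluorescence was imaged by high-content microscopy, with bidirectional fitting against DMSO and taxol as positive control.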

[4] = APR_HepG2_MitoticArrest_24hr: Apredica 24-hour HepG2 Assay for Mitotic Arrest (AID 2282910); details: high-content imaging, actives raise or lower the signal
Summary of the method: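 Compounds are dosed onto HepG2 cells across ten concentrations up to 200 uM for 24 hr. Cells are then fixed in 3.7% formaldehyde, permeabilised, and labelled for phospho-histone H3 and nuclei; images are scored by cell cycle analysis and fitted bidirectionally relative to DMSO.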

[5] = APR_HepG2_MitoMembPot_24hr: Apredica 24-hour HepG2 Assay for Mitochondrial Membrane Potential (AID 2282911); details: imaging, actives raise or lower the signal
Summary of the method: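 Human hepatoma HepG2 cultures received ten compound concentrations up to 200 uM for 24 hr. Membrane-potential dye signal, captured by automated fluorescence microscopy, was scored for gain or loss against DMSO controls.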

[6] = APR_HepG2_MitoMass_24hr: Apredica 24-hour HepG2 Assay for Mitochondrial Mass (AID 2282912); details: high-content imaging, actives raise or lower the signal
Summary of the method: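 HepG2 cells exposed 24 hr to 0.39–200 uM compound, 0.5% v/v DMSO, in duplicate. Stained before fixation with 250 nM MitoTracker Red CMXRos for 30 min, then imaged at 20x with Hoechst nuclei. Fitted in both directions against DMSO.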

[7] = APR_HepG2_p53Act_24hr: Apredica 24-hour HepG2 Assay for p53 Activation (AID 2282913); details: high-content imaging, actives raise or lower the signal;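 further: p53 protein immunofluorescence averaged per cell in HepG2 with Hoechst nuclei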
Summary of the method: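 Automated fluorescence imaging quantifies p53 immunostaining in HepG2 cells after a 24 hr exposure (0.39–200 uM, duplicate, 0.5% DMSO). Nuclei are located by Hoechst 33342 staining.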

[8] = APR_HepG2_CellCycleArrest_72hr: Apredica 72-hour HepG2 Assay for Cell Cycle Arrest (AID 2282914); details: high-content imaging, actives raise or lower the signal
Summary of the method: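 Cell cycle arrest in HepG2 was scored from nuclear DNA content after 72 hr compound treatment (0.39–200 uM). Activity, either gain or loss, was fitted against the DMSO baseline.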

[9] = APR_HepG2_CellLoss_72hr: Apredica 72-hour HepG2 Assay for Cell Loss (AID 2282915); details: high-content imaging
Summary of the method: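 Cell number comes from Hoechst 33342-labelled nuclei, imaged at 20x after 3.7% formaldehyde fixation. Dosing was 0.39–200 uM, ten concentrations in duplicate, 0.5% DMSO final, for 72 h. Bidirectional fit relative to DMSO baseline.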

[10] = APR_HepG2_P-H2AX_72hr: Apredica 72-hour HepG2 Assay for H2AX Phosphorylation (AID 2282916); details: imaging, actives raise or lower the signal;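 further: phospho-histone H2A.x immunostain intensity per cell marking DNA damage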
Summary of the method: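 HepG2 cells treated 72 h at 0.39–200 uM, 0.5% DMSO final, duplicates. Formaldehyde-fixed, Triton-permeabilised, immunostained for phospho-H2A.x with Hoechst; fluorescence imaged at 20x, bidirectional fit versus DMSO.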

[11] = APR_HepG2_MitoticArrest_72hr: Apredica 72-hour HepG2 Assay for Mitotic Arrest (AID 2282918); details: high-content imaging, actives raise or lower the signal
Summary of the method: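 Mitotic arrest in HepG2 is scored from phospho-histone H3 staining after 72 hr dosing across 0.39–200 uM, with DMSO at 0.5% v/v. Nuclei are identified by Hoechst 33342 and fluorescence intensity is quantified per cell.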

[12] = APR_HepG2_MicrotubuleCSK_72hr: Apredica 72-hour HepG2 Assay for Microtubule CSK Stabilty (AID 2282919); details: HepG2 microtubule cytoskeleton, high-content imaging, actives raise or lower the signal
Summary of the method: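 Read-out is tubulin fluorescence intensity from high-content imaging of HepG2 cells, with nuclei identified by Hoechst 33342. Treatment lasts 72 h at 0.39–200 uM, and curves are fitted bidirectionally against the DMSO negative control.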

[13] = APR_HepG2_P-H2AX_24hr: Apredica 24-hour HepG2 Assay for H2AX Phosphorylation (AID 2282920); details: high-content imaging, actives raise or lower the signal
Summary of the method: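 Signal comes from a FITC-labeled secondary detecting phospho-histone H2A.x in fixed HepG2 cells, quantified by automated imaging at 20x. Dosing ran 24 hr across 0.39–200 uM with 0.5% v/v DMSO.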

[14] = APR_HepG2_StressKinase_72hr: Apredica 72-hour HepG2 Assay for Stress Kinase (AID 2282921); details: HepG2 stress kinase (phospho-c-Jun) imaging, actives raise or lower the signal
Summary of the method: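 HepG2 cells treated 72 hr with 0.39–200 uM compound, 0.5% v/v DMSO, duplicate wells. After formaldehyde fixation and Triton permeabilization, stained with anti-phospho-c-Jun (1:500) and Cy3 secondary, imaged at 20x. Fitted in both directions against DMSO.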

[15] = APR_HepG2_StressKinase_24hr: Apredica 24-hour HepG2 Assay for Stress Kinase (AID 2282922); details: HepG2 stress kinase (phospho-c-Jun) imaging, actives raise or lower the signal
Summary of the method: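 HepG2, 24 hr dosing, 0.39–200 uM in duplicate, 0.5% DMSO; formaldehyde fix (3.7%), 0.5% Triton X-100; anti-phospho-c-Jun + Cy3 secondary, Hoechst counterstain; ArrayScan imaging; bidirectional curve fit vs DMSO baseline.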

[16] = APR_HepG2_p53Act_72hr: Apredica 72-hour HepG2 Assay for p53 Activation (AID 2282923); details: high-content imaging, actives raise or lower the signal;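 further: average cellular p53 protein immunofluorescence intensity in HepG2 cells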
Summary of the method: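 HepG2 cells exposed 72 h to 0.39–200 uM in 0.5% DMSO, duplicates. Fixed, permeabilized cells immunostained for p53 (Cy5) with Hoechst; imaged at 20x, fluorescence analyzed bidirectionally against DMSO.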

[17] = APR_HepG2_MitoMass_72hr: Apredica 72-hour HepG2 Assay for Mitochondrial Mass (AID 2282924); details: high-content imaging, actives raise or lower the signal;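 further: MitoTracker Red CMXRos stain intensity per cell imaged as mitochondrial mass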
Summary of the method: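 HepG2, 72 hr cmpd, 10 conc 0.39–200 uM in dup, DMSO 0.5% v/v. MitoTracker Red CMXRos 250 nM 30 min pre-fix; formaldehyde 3.7% fix 30 min RT. HCS imaging, gain/loss fit vs DMSO.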

[18] = APR_HepG2_CellCycleArrest_24hr: Apredica 24-hour HepG2 Assay for Cell Cycle Arrest (AID 2282905); details: imaging, actives raise or lower the signal;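 further: cell cycle arrest scored as ratio of 2N to 4N nuclear DNA content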
Summary of the method: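 Compounds at 0.39–200 uM (0.5% DMSO) for 24 h, then fixed and Hoechst 33342 stained. Cell-cycle analysis of nuclear DNA content by high-content imaging, fitted bidirectionally versus DMSO.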

[19] = APR_HepG2_MitoMembPot_72hr: Apredica 72-hour HepG2 Assay for Mitochondrial Membrane Potential (AID 2282917); details: imaging, actives raise or lower the signal
Summary of the method: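 Membrane potential read by MitoTracker Red CMXRos (250 nM, 30 min, pre-fixation) fluorescence imaging of HepG2 after 72 hr exposure. Ten concentrations, 0.39–200 uM, duplicate wells, 0.5% DMSO; fitted in both directions against DMSO baseline.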

Measured: AC50

CC1(C)CC(N=C=O)CC(C)(CN=C=O)C1 (stereo not given)
active: [8] 92.5 µM | [10] 101 µM | [11] 93.1 µM | [13] 101 µM
not listed: [18] | [19]
inactive: all other assays above

CCOc1ccc2c(c1)C(C)=CC(C)(C)N2
active: [9] 103 µM | [10] 92.7 µM | [11] 78.2 µM | [13] 72.7 µM | [16] 76.1 µM
not listed: [19]
inactive: all other assays above

COc1ccc2c(c1)c(CC(=O)O)c(C)n2C(=O)c1ccc(Cl)cc1
active: [18] 76.4 µM | [8] 100 µM
not listed: [19]
inactive: all other assays above

CC(C)c1ccc(C(=O)N=C(N)N)cc1S(C)(=O)=O
not listed: [18]
inactive: all other assays above

CCCCCCCCCCC
not listed: [18] | [19]
inactive: all other assays above

CCCCc1ccc2c(n1)[C@@H](c1ccc(OC)cc1C[C@H](C)C(=O)O)[C@H](C(=O)O)[C@H]2c1ccc2c(c1)OCO2
not listed: [18]
inactive: all other assays above

CC(CO)OC(C)CO (stereo not given) (tested in a mixture with another compound)
not listed: [18]
inactive: all other assays above

Cc1nc(C)nc(N2C[C@@H](C)N(c3ccnc([C@@H](C)O)n3)[C@@H](C)C2)n1
not listed: [19]
inactive: all other assays above

COC(=O)c1ccc(O)cc1
not listed: [19]
inactive: all other assays above
